The structures appear in SMILES notation. Records with an inconclusive call do not appear. The source made the active and inactive calls. Unless noted, calls follow the shape of the dose curve; as a rule, active = well fitted curve in either direction with a large enough effect (not every such curve was filed as active); inconclusive = small, poorly fitted or top-dose-only effect, or another doubt; inactive = flat fitted curve, though single readings scatter.

The results in this text go back to PubChem BioAssay (NCATS).

In experiment [1] the target is Lysosomal acid glucosylceramidase (Homo sapiens) (UniProt P04062). The experiment is described as follows: Glucocerebrosidase-p2 (AID 348; in the data active = potency below about 10 µM; also: potency is read from the fitted curve at half-maximal effect). The conditions noted are these: purified GBA, blue fluorogenic substrate, 40 min. Put shortly:
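Normal human glucocerebrosidase (0.2 nM) with blue fluorogenic substrate (80 uM final) in citrate/phosphate pH 5.9 with 10mM sodium taurocholate, 0.01% tween-20; 40 min RT, NaOH/glycine stop; fluorescence Ex 365/Em 440; AC50 from a titration from 0.6 nM upwards.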

Experiment [2] can be described thus: AP1 Signaling Pathway (AID 357). Also: % is scaled to controls: 0 for no effect and ±100 for the full control effect. The conditions noted are these: ME-180 AP-1-bla reporter, EGF-induced, beta-lactamase ratio, 5 h; at 7.69 µM (top of the series) unless noted. Put shortly: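 Cells are seeded overnight, exposed to compound titrations and an EC50 level of EGF for 5 hours at 37 °C, then loaded with CCF4 dye for 2.5 hours. Beta-lactamase activity under the AP-1 element is read as a blue/green ratio.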

Experiment [3] can be described thus: NFAT Signaling Pathway (AID 444).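 Also: carbachol stimulus at about its EC50 of 1 µM final; % is scaled to controls: 0 for no effect and ±100 for the full control effect.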 The conditions noted are these: Jurkat NFAT-bla M1, carbachol, beta-lactamase ratio, 5 h; at 7.69 µM (top of the series) unless noted. Put shortly: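 Jurkat cells carrying an NFAT-driven β-lactamase reporter and co-transfected muscarinic M1 receptor were treated with compound plus carbachol (1 uM final, an EC50 level) for 5 h at 37 °C. CCF4 loading followed for 1 h at RT; 460/530 nm ratio gave %activity.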

A short description of experiment [4]: Stat Signaling Pathway (AID 446).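 Also: ME-180 cervical cancer cells given 40 pM IL-6 alongside compound; SIE-controlled beta-lactamase reporter measured as 460/530 nm FRET emission ratio; % is scaled to controls: 0 for no effect and ±100 for the full control effect.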 The conditions noted are these: ME-180 (cervical carcinoma) SIE beta-lactamase reporter, IL-6 stimulated, 5 h; at 7.69 µM (top of the series) unless noted. An outline of the steps:
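Emission at 460 and 530 nm (excitation 405 nm) reports SIE-controlled beta-lactamase in ME-180 cells. Cells received compound with 40 pM IL-6 for 5 hrs at 37 C; data scaled between 300 pM IL-6 and 125 nM JAK-inhibitor controls.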

Experiment [5] has as its target Glucocorticoid receptor (Homo sapiens) (UniProt P04150). In words: GR-GFP Redistribution (AID 450;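 active = compounds whose dose series gives a full or clear partial fitted curve of increased nuclear translocation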; also: potency is read from the fitted curve at half-maximal effect). The conditions noted are these: U2OS GR-GFP nuclear translocation, laser cytometry, 2 h.
Experiment [6] shares this target. The experiment is described as follows: GR-EFC Redistribution (AID 451; calls by dose curve; also: potency is read from the fitted curve at half-maximal effect). The conditions noted are these: CHO-K1 GR-EFC translocation, beta-gal luminescence, 2 h. An outline of the steps: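 CHO-K1 cells stably expressing nuclear-localized β-gal enzyme acceptor and GR fused C-terminally to the enzyme donor fragment; ligand-driven nuclear translocation restores β-gal by complementation. Compounds titrated up to 46 uM final, 2 h at 37 °C; luminescence read.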

Experiment [7] addresses Mitogen-activated protein kinase 10 (Mus musculus) (UniProt Q61831). In words: JNK3 AlphaScreen Assay (AID 530).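 Also: kinase came from lysate of stimulated human HepG2 cells; signal reports phosphorylation of biotinylated GST-cJun 1-79 at Ser73 with 10 µM ATP; % is scaled to controls: 0 for no effect and ±100 for the full control effect.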 The conditions noted are these: JNK3 lysate, c-Jun phosphorylation; series mostly up to 57.1 µM. Put shortly:
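Biotinylated GST-cJun(1-79) served as substrate for JNK3 in HepG2 lysates stimulated with IL-1beta and TNF-alpha. ATP was 10 uM final, pH 7.6. Ser73 phosphorylation was quantified by AlphaScreen (680 nm excitation).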

In experiment [8] the target is 3',5'-cyclic-AMP phosphodiesterase 4B (Homo sapiens) (UniProt Q07343). The experiment is described as follows: qHTS Assay for Inhibitors of PDE-IV (AID 607; active = well fitted activation curve with a large enough effect in the main read-out, with a control signal flat, not every such curve was filed as active; also: % of control where 0% means no effect). The conditions noted are these: HEK293 ACTOne CNG channel cells, membrane potential fluorescence; series mostly up to 22.9 µM. An outline of the steps: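 The readout is membrane depolarisation from a cAMP-sensing CNG channel, detected with a potential dye at ex 535/em 590. Cells were HEK293-derived (endogenous PDE-IV) at 1000 cells/well, titrated up to 22.9 uM final.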
Chain of 3',5'-cyclic-AMP phosphodiesterase 4B (Homo sapiens) (Q07343 whole entry, looked up): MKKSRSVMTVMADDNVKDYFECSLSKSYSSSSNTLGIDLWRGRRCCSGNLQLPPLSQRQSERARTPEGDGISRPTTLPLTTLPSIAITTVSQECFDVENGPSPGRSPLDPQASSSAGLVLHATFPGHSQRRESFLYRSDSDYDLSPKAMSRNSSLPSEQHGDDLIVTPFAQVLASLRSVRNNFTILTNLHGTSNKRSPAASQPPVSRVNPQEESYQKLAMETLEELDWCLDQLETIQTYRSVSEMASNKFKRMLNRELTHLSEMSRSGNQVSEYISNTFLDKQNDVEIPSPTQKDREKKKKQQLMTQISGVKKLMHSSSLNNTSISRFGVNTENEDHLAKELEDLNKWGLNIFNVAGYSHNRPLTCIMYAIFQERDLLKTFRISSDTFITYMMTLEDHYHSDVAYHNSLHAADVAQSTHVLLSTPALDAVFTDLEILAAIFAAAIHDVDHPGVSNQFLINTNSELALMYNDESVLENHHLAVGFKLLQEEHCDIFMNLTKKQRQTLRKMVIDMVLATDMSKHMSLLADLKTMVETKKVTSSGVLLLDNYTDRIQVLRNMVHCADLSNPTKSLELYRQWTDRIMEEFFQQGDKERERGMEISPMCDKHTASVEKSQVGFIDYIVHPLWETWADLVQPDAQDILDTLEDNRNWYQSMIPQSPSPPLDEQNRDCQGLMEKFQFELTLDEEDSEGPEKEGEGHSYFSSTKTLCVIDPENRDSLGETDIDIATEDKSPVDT

Experiment [9] can be described thus: Confirmation and Secondary Assay for Modulators of Hemoglobin Beta Chain Splicing at IVS2 654 locus (AID 910; active = well fitted curve in the direction sought with a large enough effect; an effect the other way counts as inactive or inconclusive;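 also: per-well total GFP intensity by laser scanning cytometry after 2-day treatment; % of control where 0% means no effect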). The conditions noted are these: HeLa EGFP-654 splicing reporter, GFP fluorescence, 48 h; series mostly up to 38.3 µM. An outline of the steps:
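HeLa cells stably carrying EGFP interrupted by mutant beta-globin IVS2-654 intron (CMV-driven) were treated with compound for 2 days at 37C; corrected splicing was scored as total peak GFP intensity per well (488 nm excitation, 500-520 nm emission).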

Experiment [10] is described as follows: Confirmation and Secondary Assay for Modulators of Hemoglobin Beta Chain Splicing at IVS2 705 locus (AID 930; active = well fitted curve in the direction sought with a large enough effect; an effect the other way counts as inactive or inconclusive; also: % of control where 0% means no effect). The conditions noted are these: HeLa EGFP-705 splicing reporter, GFP fluorescence, 48 h; series mostly up to 38.3 µM. An outline of the steps: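 HeLa cells stably carrying EGFP interrupted by mutant beta-globin IVS2-705 intron (CMV-driven) were seeded at 500 cells/well, treated next day with compound for 2 days at 37C; corrected splicing restores EGFP, read as total peak GFP intensity per well.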

Experiment [11] can be described thus: qHTS Assay for Lipid Storage Modulators (AID 1519; calls by dose curve). The conditions noted are these: Drosophila S3 cells, BODIPY lipid droplet/cell ratio, laser cytometry, cells loaded with oleic acid; for activity change, negative = inhibition: at 57.5 µM (top of the series). An outline of the steps:
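Cells seeded at 5,000 per well were treated with compounds over a concentration series and loaded with oleic acid (400 uM, as added). Lipid droplet fluorescence (488 nm excitation, 500-530 nm channel) was read by laser-scanning cytometry and normalized to 20 uM Triacsin C.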

Experiment [12] concerns the target Ubiquitin carboxyl-terminal hydrolase 1 (Homo sapiens) (UniProt O94782). The experiment is described as follows: Inhibitors of USP1/UAF1: Pilot qHTS (AID 504865; active = well fitted curve in the direction sought with a large enough effect; an effect the other way counts as inactive or inconclusive;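 also: rhodamine fluorescence freed from ubiquitin-rhodamine substrate followed over time; top concentration of the series differs between compounds; % is scaled to controls: 0 for no effect and ±100 for the full control effect; nearly all actives have a fitted effect of over 35% in size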). The conditions noted are these: purified USP1/UAF1, Ub-rhodamine cleavage fluorescence; series mostly up to 54.9 µM. An outline of the steps:
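In 50mM HEPES pH 7.8 containing 0.5mM EDTA, 1mM TCEP, 0.1 mg/ml BSA and 0.01% Tween-20, 1nM USP1/UAF1 is exposed to compound for 15 min, then Ub-Rho (150nM final) is added and fluorescence is read over time.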

A short description of experiment [13]: Primary qHTS for small molecule stabilizers of the endoplasmic reticulum resident proteome: Secreted ER Calcium Modulated Protein (SERCaMP) assay (AID 1508630; active = well fitted curve in the direction sought with a large enough effect; an effect the other way counts as inactive or inconclusive; also: % is scaled to controls: 0 for no effect and ±100 for the full control effect). The conditions noted are these: SH-SY5Y GLuc-SERCaMP (Gaussia luciferase released on ER calcium loss) secretion, thapsigargin, luminescence; series mostly up to 38.4 µM. An outline of the steps: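 The SH-SY5Y reporter protocol was run at 3 concentrations up to 38.3 uM (primary) or 11 concentrations (follow-up): 16 h compound, 100 nM thapsigargin for 4 h, then extracellular luciferase luminescence.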

In experiment [14] the target is Cytochrome P450 3A4 (Homo sapiens) (UniProt P08684). In words: qHTS Assay for Inhibitors and Substrates of Cytochrome P450 3A4 (AID 884; active = well fitted curve in the direction sought with a large enough effect; an effect the other way counts as inactive or inconclusive; also: potency is read from the fitted curve at half-maximal effect; nearly all actives have a fitted effect of over 50% in size). The conditions noted are these: recombinant CYP3A4, Luciferin-PPXE luminescence; series mostly up to 57.1 µM. Put shortly: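 Luminescent readout of luciferin produced by CYP3A4 (20 nM) dealkylation of Luciferin-PPXE, 25 uM (its KM). NADPH-driven reaction ran 60 min at RT after 10 min compound preincubation; data scaled to 57 uM ketoconazole as 100% inhibition.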
Chain of Cytochrome P450 3A4 (Homo sapiens) (P08684 whole entry, looked up): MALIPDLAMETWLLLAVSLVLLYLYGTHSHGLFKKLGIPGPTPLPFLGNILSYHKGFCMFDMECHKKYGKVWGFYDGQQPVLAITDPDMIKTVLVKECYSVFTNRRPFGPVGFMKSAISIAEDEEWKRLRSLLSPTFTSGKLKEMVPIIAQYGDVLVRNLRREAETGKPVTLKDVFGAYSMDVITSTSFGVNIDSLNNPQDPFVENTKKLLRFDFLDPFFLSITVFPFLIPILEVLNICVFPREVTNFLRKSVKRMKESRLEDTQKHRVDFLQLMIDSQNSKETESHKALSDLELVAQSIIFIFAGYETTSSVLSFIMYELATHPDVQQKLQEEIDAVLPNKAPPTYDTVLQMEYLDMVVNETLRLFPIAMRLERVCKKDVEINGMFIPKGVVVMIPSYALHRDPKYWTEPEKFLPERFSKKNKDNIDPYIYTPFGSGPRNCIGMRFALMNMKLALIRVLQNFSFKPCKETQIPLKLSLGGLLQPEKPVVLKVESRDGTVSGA

Experiment [15] shares this target. In words: qHTS Assay for Activators of Cytochrome P450 3A4 (AID 885; active = well fitted curve in the direction sought with a large enough effect; an effect the other way counts as inactive or inconclusive; also: nearly all actives have a fitted effect of over 65% in size). The conditions noted are these: recombinant CYP3A4, Luciferin-PPXE luminescence, 60 min; series mostly up to 57.1 µM. An outline of the steps:
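Activators are scored by enhanced luminescence from CYP3A4 conversion of luciferin-PPXE (25uM, equal to KM) to luciferin, after 60 min at RT with an NADPH-regenerating system.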

The mark [16] stands for this setting: measured here: cell count channel max response.
[17] abbreviates: measured here: lipid channel max response.

Chain of Glucocorticoid receptor (Homo sapiens) (P04150 whole entry, looked up, the tested form may be a part): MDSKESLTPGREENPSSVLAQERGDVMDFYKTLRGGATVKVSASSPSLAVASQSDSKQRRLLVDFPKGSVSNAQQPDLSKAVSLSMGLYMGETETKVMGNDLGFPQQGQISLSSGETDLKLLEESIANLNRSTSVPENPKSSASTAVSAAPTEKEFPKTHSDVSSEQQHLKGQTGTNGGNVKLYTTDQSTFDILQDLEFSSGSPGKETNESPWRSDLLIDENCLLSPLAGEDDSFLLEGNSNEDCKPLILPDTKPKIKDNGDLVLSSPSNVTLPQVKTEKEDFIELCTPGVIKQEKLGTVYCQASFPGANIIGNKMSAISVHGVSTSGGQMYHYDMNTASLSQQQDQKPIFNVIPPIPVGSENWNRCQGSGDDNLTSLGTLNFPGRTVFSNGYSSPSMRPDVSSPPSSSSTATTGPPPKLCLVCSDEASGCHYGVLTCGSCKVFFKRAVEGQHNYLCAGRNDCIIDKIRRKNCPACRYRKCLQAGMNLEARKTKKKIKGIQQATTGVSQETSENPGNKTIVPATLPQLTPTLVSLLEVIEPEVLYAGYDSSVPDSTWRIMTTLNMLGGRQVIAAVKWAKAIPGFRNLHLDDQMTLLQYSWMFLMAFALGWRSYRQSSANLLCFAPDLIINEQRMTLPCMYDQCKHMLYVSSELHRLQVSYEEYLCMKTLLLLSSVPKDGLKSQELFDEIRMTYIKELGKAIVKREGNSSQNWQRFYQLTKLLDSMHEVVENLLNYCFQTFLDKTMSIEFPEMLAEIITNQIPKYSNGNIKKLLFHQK
Chain of Lysosomal acid glucosylceramidase (Homo sapiens) (P04062 whole entry, looked up): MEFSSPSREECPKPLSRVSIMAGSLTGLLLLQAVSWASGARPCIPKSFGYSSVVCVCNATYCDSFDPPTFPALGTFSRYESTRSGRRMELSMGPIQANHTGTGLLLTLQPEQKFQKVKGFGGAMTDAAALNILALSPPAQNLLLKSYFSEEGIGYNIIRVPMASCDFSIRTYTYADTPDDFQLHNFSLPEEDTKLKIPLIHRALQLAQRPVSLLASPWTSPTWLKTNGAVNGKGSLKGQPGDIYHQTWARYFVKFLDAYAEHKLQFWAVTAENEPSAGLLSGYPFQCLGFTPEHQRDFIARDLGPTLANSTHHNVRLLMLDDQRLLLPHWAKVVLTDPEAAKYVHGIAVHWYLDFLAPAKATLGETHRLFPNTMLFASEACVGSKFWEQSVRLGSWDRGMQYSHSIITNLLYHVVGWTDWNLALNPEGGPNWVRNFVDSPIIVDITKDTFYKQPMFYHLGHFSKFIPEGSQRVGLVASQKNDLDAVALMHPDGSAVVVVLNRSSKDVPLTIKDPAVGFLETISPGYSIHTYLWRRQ
Chain of Ubiquitin carboxyl-terminal hydrolase 1 (Homo sapiens) (O94782 whole entry, looked up): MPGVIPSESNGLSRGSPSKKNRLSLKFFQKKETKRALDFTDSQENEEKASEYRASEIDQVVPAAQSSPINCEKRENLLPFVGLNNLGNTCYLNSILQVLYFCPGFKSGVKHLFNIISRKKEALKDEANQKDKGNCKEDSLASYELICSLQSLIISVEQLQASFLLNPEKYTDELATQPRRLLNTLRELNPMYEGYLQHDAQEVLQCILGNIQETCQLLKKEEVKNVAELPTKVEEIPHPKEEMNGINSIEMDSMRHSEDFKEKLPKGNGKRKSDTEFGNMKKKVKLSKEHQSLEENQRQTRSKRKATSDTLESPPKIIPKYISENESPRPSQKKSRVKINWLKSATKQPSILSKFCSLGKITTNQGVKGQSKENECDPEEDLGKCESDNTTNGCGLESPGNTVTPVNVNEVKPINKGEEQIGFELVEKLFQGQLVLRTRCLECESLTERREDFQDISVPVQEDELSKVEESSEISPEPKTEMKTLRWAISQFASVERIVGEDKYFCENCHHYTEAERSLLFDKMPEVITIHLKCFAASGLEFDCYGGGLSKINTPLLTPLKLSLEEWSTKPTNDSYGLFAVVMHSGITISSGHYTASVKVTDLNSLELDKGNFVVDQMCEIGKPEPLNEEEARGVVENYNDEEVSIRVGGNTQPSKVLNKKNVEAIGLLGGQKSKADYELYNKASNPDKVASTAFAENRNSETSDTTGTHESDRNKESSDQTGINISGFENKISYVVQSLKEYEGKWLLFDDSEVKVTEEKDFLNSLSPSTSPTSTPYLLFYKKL

Regarding `Cc1cnc(CNc2ccnc(-c3ccc(C(=O)N(C)C)cc3)n2)cn1`, the Potency was > 11.4 µM (inactive) in experiment [1], > 46 µM (inactive) in [5] and > 46 µM (inactive) in experiment [6]. Also, the activity change, negative = inhibition in [2] is 9.07% (inactive); in experiment [3], 1.49% (inactive); in experiment [11], 9.3% (inactive). Also, the activity, negative = inhibition in experiment [4] is 0.405% (inactive). Further, the Potency result in experiment [7], in [8], in [9] and in [12] was “inactive” throughout. Also, the result in [10] and in experiment [13] was inactive. Moreover, the max response turned out to be 6.03% in experiment [11] (setting [16]) and 15.8% in experiment [11] (setting [17]).
With `Cc1cccc(CNc2ncnc3ccc(-c4ccccc4C#N)cc23)c1`, the figures for the Potency in experiment [1] and in experiment [5] were > 11.4 µM (inactive) and > 46 µM (inactive), respectively. The activity change, negative = inhibition in experiment [2] is -28.4% (inactive); in experiment [3], 12.9% (inactive); in experiment [11] it was 0.748% (inactive). Also, the activity, negative = inhibition in experiment [4] is -7.62% (inactive). Moreover, the Potency entry in experiment [7] and in experiment [9] was “inactive” each time. Besides, the max response in experiment [11] (setting [16]) stood at 4.98%; in [11] (setting [17]) it was 4.86%. In addition, the result in [13] was inactive.
Consider `CN(C)C(=O)c1ccc(-c2ccc3ncnc(NC4CCNCC4)c3c2)cc1`, for which the Potency was > 11.4 µM (inactive) in [1], > 46 µM (inactive) in experiment [5] and > 46 µM (inactive) in [6]. Further, the activity change, negative = inhibition in experiment [2] is -6.93% (inactive); in [3], 7.8% (inactive); in experiment [11], 6.36% (inactive). Further, the activity, negative = inhibition in experiment [4] was 14.8% (inactive). Further, the Potency result in [7], in experiment [8], in [9] and in experiment [12] was “inactive” throughout. The result in experiment [10] and in experiment [13] was inactive. The max response in experiment [11] (setting [16]) came out at 9.43%; in experiment [11] (setting [17]), 16.5%.
On to `COC(=O)N1CCC[C@@]2(CCN(Cc3cc(C(F)(F)F)cc(C(F)(F)F)c3)C2)C1`, for which the results for the Potency in [1] and in experiment [6] were > 11.4 µM (inactive) and > 46 µM (inactive), respectively. Moreover, the values for the activity change, negative = inhibition in experiment [2], in [3] and in experiment [11] were -12.5% (inactive), 9.2% (inactive) and -1.37% (inactive), respectively. Moreover, the activity, negative = inhibition in experiment [4] is -8.1% (inactive). The Potency entry in experiment [7] and in experiment [8] was “inactive” each time. Moreover, the max response in experiment [11] (setting [16]) is 12.3%; in experiment [11] (setting [17]), 14.8%. Moreover, the outcome in experiment [13] was inactive.
As for `Cc1ccccc1-c1nc(NCCN2CCOCC2)c2ccccc2n1`, the Potency in experiment [1] was > 11.4 µM (inactive); in experiment [5], > 46 µM (inactive); in [6], > 46 µM (inactive). In addition, the values for the activity change, negative = inhibition in [2], in experiment [3] and in experiment [11] were -10.8% (inactive), -9.08% (inactive) and 8.15% (inactive), respectively. The activity, negative = inhibition in experiment [4] was -0.303% (inactive). The Potency result in [7], in experiment [8] and in [9] was “inactive” in each case. Besides, the result in [10] and in [13] was inactive. Further, the max response in [11] (setting [16]) is 17.4%; in experiment [11] (setting [17]), 26.1%.
Regarding `COc1ncc2nc(-c3cn(C)c4ccccc34)c(=O)n(Cc3ccc(F)cc3)c2n1`, the Potency in experiment [1] is > 11.4 µM (inactive); in experiment [5], > 9.22 µM (inactive); in experiment [6] it was > 46 µM (inactive); in experiment [14], 6.31 µM (active). In addition, the activity change, negative = inhibition in experiment [2] was 10.6% (inactive); in experiment [3], -4.65% (inactive); in [11], 3.02% (inactive). In addition, the activity, negative = inhibition in experiment [4] is 20.2% (inactive). Besides, the Potency entry in experiment [7], in experiment [8] and in experiment [15] was “inactive” in each case. Besides, the values for the max response in experiment [11] (setting [16]) and in experiment [11] (setting [17]) were 18.8% and 23.9%, respectively. Besides, the outcome in experiment [13] was inactive.
